Sampled rows, rich in hits. Any-hit rate of the full collection: about 6.1%.
D1 potentiator: Potentiators of Human D1 Dopamine Receptor: qHTS; D(1A) dopamine receptor (Homo sapiens), P21728; HEK293 TREx D1 cells, calcium flux, dopamine EC20 potentiation; potentiation, % at 10 µM; 360,000 tested, 0.036% active; AID 504651, 2011; in the data active = potentiation above about 30%; note: 0% is about no effect
D1 antagonist: Antagonist of Human D 1 Dopamine Receptor: qHTS; D(1A) dopamine receptor (Homo sapiens), P21728; HEK293 TREx D1 cells, calcium flux, dopamine EC80; hits give low values; activity change, negative = inhibition, % at 10 µM; 360,000 tested, 3.2% active; in the data active = activity change below about -30%; note: % is set by controls: 0 for no effect and ±100 for the full control effect
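HEK293 T-REx cells expressing inducible, force-coupled D1 receptor; no-wash Ca dye, 30–90 min RT. Cmpd → 180 s read at 1 Hz → EC80 DA → 180 s read.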
D1 ag: Allosteric Agonists of the Human D1 Dopamine Receptor: qHTS; activation, % at 2 µM; D(1A) dopamine receptor (Homo sapiens), P21728; 360,000 tested, 1% active; HEK293 T-REx D1 cells, calcium flux, agonist mode; in the data active = activation above about 30%; note: 0% is about no effect
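Agonism was scored from calcium flux recorded over 180 s (1 read/s) after pintool compound addition, following a 10-cycle baseline. Cells were inducible force-coupled HEK293 TREx D1, plated overnight at 30 C and loaded with no-wash calcium dye.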
DRD3 agonist: qHTS of D3 Dopamine Receptor Agonist: qHTS; max activation, %; D3R DiscoveRx beta-arrestin cells, luminescence, 90 min; 410,000 tested, 0.58% active; AID 652048, 2013; in the data active = max activation above about 30%; note: 0% is about no effect
Target sequence (P35462 whole entry, looked up): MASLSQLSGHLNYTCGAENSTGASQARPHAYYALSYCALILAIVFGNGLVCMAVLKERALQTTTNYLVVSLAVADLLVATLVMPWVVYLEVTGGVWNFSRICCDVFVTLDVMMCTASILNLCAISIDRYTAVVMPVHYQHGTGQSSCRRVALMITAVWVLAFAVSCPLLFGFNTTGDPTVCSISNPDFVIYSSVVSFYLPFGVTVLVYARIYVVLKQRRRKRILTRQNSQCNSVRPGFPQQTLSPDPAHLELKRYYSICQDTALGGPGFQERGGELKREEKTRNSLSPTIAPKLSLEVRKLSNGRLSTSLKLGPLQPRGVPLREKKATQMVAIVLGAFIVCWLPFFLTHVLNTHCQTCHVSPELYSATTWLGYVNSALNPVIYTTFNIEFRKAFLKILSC
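Cells at 1500/well, incubated overnight, then treated with pinned compounds (dopamine as control) for 90 min at 37 degrees C. DiscoveRx reagent added for 30 - 60 minutes at room temperature; luminescence read.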
DRD3 antagonist: qHTS of D3 Dopamine Receptor Antagonist: qHTS; 360,000 tested, 2.5% active; max response, negative = inhibition, %; D(3) dopamine receptor (Homo sapiens), P35462; D3R cells, DiscoveRx beta-arrestin luminescence, antagonist mode; hits give low values; AID 652054, 2013; in the data active = max response below about -50%; note: % is set by controls: 0 for no effect and ±100 for the full control effect
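Cells expressing the human receptor were seeded at 1500 cells/well, incubated overnight at 37 degrees C in 5% CO2, then exposed to library compounds with dopamine controls for 90 minutes at 37 degrees C before luminescent detection.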
* hit, by the source's call; u = inconclusive; x = no result shown.

SMILES	D1 potentiator	D1 antagonist	D1 ag	DRD3 agonist	DRD3 antagonist
CC1CCN(CC(=O)N2c3ccccc3CCc3ccccc32)CC1	-2	-1	0	-6	-64*
CCc1ccc(OCC(=O)Nc2c(C(=O)c3ccc(Br)cc3)oc3ccccc23)cc1	-2	-8	2	-1	x
O=C(c1cccc(F)c1)N1CCN(c2cccc(Cl)c2)CC1	-3	0	-1	1	5
COc1ccc(-c2cc(CS(=O)(=O)c3ccccc3)on2)cc1	-7	-4	6	-6	0
CCC1(c2ccccc2)NC(=O)N(CC(=O)Nc2ccccc2N2CCCCC2)C1=O (centres undefined)	12	0	19	11	3
O=C(c1ccc2c(c1)OCO2)N(c1ccccc1)C1C=CS(=O)(=O)C1 (centres undefined)	2	-40*	3	-2	0
COc1ccccc1C(=O)NNC(=S)NC(=O)c1cccs1	-1	4	1	x	x
CCCNC(=O)C1CC(=O)N(c2ccc(OCc3ccc(Cl)cc3)cc2)C1 (centres undefined)	1	-7	12	8	2
COCCCNC(=O)CCc1c(C)nc2nc(-c3cc(OC)cc(OC)c3)nn2c1C	-2	-31*	1	1	x
CCOC(=O)c1c(-c2ccccc2)oc2ccc(OCC(O)CNCCN(C)C)cc12 (centres undefined)	-8	-48*	45*	-8	u
Cc1ccccc1C(=O)Oc1cc(-c2ccc3c(c2)OCO3)cc(=O)c2c(C)oc(C)c12	-2	-3	0	6	x
COc1cc(Br)c(C2CC(=O)Nc3cc(OC)c(OC)c(OC)c32)cc1OC (centres undefined)	-1	6	3	4	x
CC(/C=N/Nc1nnc(C)c(=O)[nH]1)=C\c1ccccc1	14	6	7	-5	-23
CCN(Cc1ccccc1)S(=O)(=O)c1ccc2c(c1)NC(=O)CS2	-6	-36*	8	2	28
C/C(=N\NC(=O)c1cc(C)nc2ccccc12)c1ccccn1	-1	-13	3	-15	-74*
CC1(C)C2CCC1(CS(=O)(=O)N1CCC(C(N)=O)CC1)C(=O)C2 (centres undefined)	-4	13	4	1	1
CN(C)C(CNC1CC(C)(C)NC(C)(C)C1)c1cccc(F)c1 (centres undefined)	2	-5	0	1	-19
Cc1oc2c(c1C(=O)c1ccccc1)C(=O)C(=O)c1ccccc1-2	4	3	5	-10	u
COCCCNC(=O)CSC1=Nc2ccccc2C2=NC(c3ccccc3)C(=O)N12 (centres undefined)	-3	0	2	-8	-25
CCOc1ccc(NC(=O)CSC2=Nc3ccccc3C3=NC(Cc4ccccc4)C(=O)N23)cc1 (centres undefined)	-1	8	0	-4	x
CNCCCOc1ccc(C)cc1Br	-3	5	5	-8	-53*
CC(=O)N1CCc2c(sc3c2c(=O)n(CCc2ccccc2)c(=O)n3Cc2ccc(Cl)cc2)C1	-6	15	6	-12	x
C=CCNC(=O)C1CC(=O)N(c2ccc(OCC(=O)Nc3ccc(OC)cc3)cc2)C1 (centres undefined)	-1	16	-1	2	0
CCc1ccc(/C=C2/SC(=S)N(CCC(=O)Nc3cccc(C(=O)O)c3)C2=O)cc1	2	9	68*	-9	12
CN(CC(=O)Nc1ccc(F)c(Cl)c1)S(=O)(=O)c1cccc2nsnc12	1	-34*	5	-1	2
O=C(O)CSc1cc(NS(=O)(=O)c2ccc(Cl)cc2)c2ccccc2c1O	2	27	0	-12	0
COc1ccc(S(=O)(=O)NCCc2sc(-c3ccccc3)nc2C)cc1F	-4	-8	7	1	x
CC(=O)N1/C(=C/c2ccc(N(C)C)cc2)C(=O)c2ccccc21	-3	-8	4	-12	-51*
CCOC(=O)c1cnc2c(ccc3ccccc32)c1Cl	-2	-53*	3	-2	7
O=C(NCCN1CCN(c2ccccc2)CC1)C1(S(=O)(=O)c2ccc(Cl)cc2)CC1	-4	2	2	-1	-53*

Screening results deposited in PubChem BioAssay by National Center for Advancing Translational Sciences (NCATS).
